Laboratory results: PubChem BioAssay (NCATS)
Results filed as inconclusive are left out. Active and inactive are the calls of the source. Calls come from the whole dose curve; as a rule, active = well fitted inhibition curve with a large enough effect; inconclusive = small, poorly fitted or top-dose-only effect; inactive = flat fitted curve, though single readings scatter.

What follows are molecules tested against Calcium and integrin-binding protein 1 (Homo sapiens) (UniProt Q99828) (assay: Primary qHTS for Identification of Calcium Integrin Binding Protein 1 (CIB1) Competitor (AID 1508620; note: top concentration of the series differs between compounds)). Conditions: CIB1-GST / FITC-alphaIIb peptide fluorescence polarization; series mostly up to 114 µM; activity change, negative = inhibition: at the top concentration.
Outline: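 Fluorescence polarization competition: GST-tagged CIB1 (1 uM final) preincubated with compound 15 min at room temperature, then FITC-labelled alphaIIb peptide (100 nM final) added. After 15 min at room temperature, polarization read at Ex 480/Em 540.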
% is set by controls: 0 for no effect and ±100 for the full control effect.

Calcium and integrin-binding protein 1 (Homo sapiens), sequence (Q99828 whole entry, looked up): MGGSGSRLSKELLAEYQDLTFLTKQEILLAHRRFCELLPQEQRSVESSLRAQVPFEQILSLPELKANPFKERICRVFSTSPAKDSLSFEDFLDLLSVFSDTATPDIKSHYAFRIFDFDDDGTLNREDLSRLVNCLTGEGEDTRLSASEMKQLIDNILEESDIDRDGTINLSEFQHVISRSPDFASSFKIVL

Row | SMILES | activity change, negative = inhibition
1 | COc1ccc(NC(=O)c2cccnc2C)cc1S(=O)(=O)Nc1ccc(Br)cc1 | -1.18% (inactive)
2 | CCOc1ccc(C(=O)Oc2ccc(-c3nc4ccccc4[nH]3)cc2)cc1[N+](=O)[O-] | 2.62% (inactive)
3 | CCOC(=O)c1nn(-c2ccccc2)c(=O)c2c(N)scc12 | -15.2% (inactive)
4 | Cc1cc2c(s1)c1cnn(Cc3c(F)ccc(Cl)c3F)c(=O)c1n2C | -0.826% (inactive)
5 | O=[N+]([O-])c1ccc([S+](=O)([O-])N2CCN([S+](=O)([O-])c3ccc4c(c3)OCCO4)CC2)c([N+](=O)[O-])c1 | -12.1% (inactive)
6 | Cc1cc(C)nc(NC(=S)N2CCN(c3cc(Cl)cc(Cl)c3)CC2)c1 | -8.39% (inactive)
7 | O=C(NC1CCCc2c1cnn2-c1ccc(F)cc1F)c1ccc(C(=O)c2ccccc2)cc1 (centres undefined) | 3.03% (inactive)
8 | COC(=O)c1ccc(O)c2ncc(N(C)C)cc12 | -18.1% (inactive)
9 | COc1ccc(C2=Nn3c(nnc3-c3ccccc3F)SC2)cc1OCC1CC1 | 4.62% (inactive)
10 | Cc1ccccc1C(=O)n1ccc2cc(-c3nc(NC(=O)Cc4ccc5c(c4)OCO5)sc3C)ccc21 | 5.2% (inactive)
11 | COc1ccc(CC(=O)Nc2ccc(S(=O)(=O)Nc3cc(C)on3)cc2)cc1OC | -10.3% (inactive)
12 | O=C(NCc1nnc(C(=O)Nc2ccc(C(F)(F)F)cc2Cl)o1)c1ccccc1 | 2.6% (inactive)
13 | COc1ccc(C2Nc3ccccc3C(=O)N2Cc2ccc(C)o2)cc1COc1c(C)cccc1C (centres undefined) | -5.03% (inactive)
14 | COc1ccc(C2Nc3ccccc3C(=O)N2CCO)cc1COc1ccc(NC(C)=O)cc1 (centres undefined) | 5.2% (inactive)
15 | CC(C)(C)OC(=O)N1CCN(c2ccc(NCc3ccc(-c4ccc(C#N)cc4)o3)nc2)CC1 | 4.28% (inactive)
16 | Cc1cc(C)nc(NC(=S)N2CC3CN(c4ncc(C(F)(F)F)cc4Cl)CC3C2)c1 (centres undefined) | 0.0882% (inactive)
17 | COc1cccc(CNc2ccc([S+](=O)([O-])Nc3cc4ccccc4s3)cc2)c1O | 0.126% (inactive)
18 | CC(=O)Nc1cccc(OC2=NS(=O)(=O)c3ccccc32)c1 | -6.11% (inactive)
19 | O=C(Nc1ccc2ccccc2c1)Nc1nnc(C2CCCCC2)s1 | 4.45% (inactive)
20 | CCN(CC)C(=O)COC(=O)c1ccc(S(C)(=O)=O)c([N+](=O)[O-])c1 | -6.92% (inactive)

Row | SMILES | activity change, negative = inhibition
21 | O=c1c2ccccc2nc2sc(NCc3ccccc3)nn12 | 10.8% (inactive)
22 | O=c1cc(CN2CCCN(c3ccc(C(F)(F)F)cn3)CC2)nc2ccccn12 | 2.16% (inactive)
23 | COc1cc(Cn2ncc3c4sc(C)cc4n(C)c3c2=O)cc(OC)c1 | 5.15% (inactive)
24 | Cc1noc(C)c1-c1ccc2ncnc(NCc3cccc(-c4ccccc4)c3)c2c1 | 4.75% (inactive)
25 | CCCCn1cnc2cc(C(=O)N3CCCCC3)ccc21 | -5.51% (inactive)
26 | O=C(OCC#CCSc1nnc(-c2cccc3ccccc23)o1)c1ccc(F)nc1 | -1.26% (inactive)
27 | O=C1Nc2c(Cl)cccc2/C1=C\c1cc(Cl)c(O)c(Cl)c1 | 14% (inactive)
28 | O=C(O)c1ccc(S(=O)(=O)N[C@H](Cc2c[nH]c3ccccc23)C(=O)O)cc1 | -3.28% (inactive)
29 | CC1=C(C(=O)Nc2ccc(Cl)cc2)C(c2ccccc2Br)N=C(Nc2nc3ccccc3o2)N1 (centres undefined) | 0.736% (inactive)
30 | COc1cccc(-c2ccc3ncnc(NCc4cc(C)cs4)c3c2)c1 | 1.32% (inactive)
31 | Cc1nc(NCc2ccc(-c3cccnc3)cc2)c2ccccc2n1 | 4.01% (inactive)
32 | Cc1cc(C)nc(NC(=S)N2CCN(c3noc4ccccc34)CC2)c1 | -3.73% (inactive)
33 | Cc1ccc(OCCn2c3c(c4ccccc42)CCN(C(=O)C2CCCCC2)C3)cc1 | 6.58% (inactive)
34 | Cc1cc(N[S+](=O)([O-])c2ccc(NC(=O)Cc3ccc(F)c(C)c3)cc2)no1 | -12.6% (inactive)
35 | O=C(O)c1cccc(-n2cccc2)c1 | -0.414% (inactive)
36 | COc1cccc(CNc2ccc(S(=O)(=O)Nc3nc4ccccc4o3)cc2)c1O | -16.4% (inactive)
37 | Cc1cc(C)nc(NC(=S)N2CCN(c3ccc(S(C)(=O)=O)cc3F)CC2)c1 | -4.21% (inactive)
38 | Cc1cc(C)n2ncc(C(=O)Nc3ccc4c(c3)OCCO4)c2n1 | 2.7% (inactive)
39 | COc1ccccc1-n1cnc2cc(C(=O)N3CCCCC3)ccc21 | 4.03% (inactive)
